Activity calls are given as the source filed them.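 How the source made its calls, unless noted: active means fluorescence slope after compound addition differing from the mean of all screened samples at 99.7% confidence, in either direction; inactive means the rest.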
Assays:
[1] = inhibitors of TNFa-induced NFkB p65 translocation, primary screen, imaging, HUVEC, MLSMR starter and 10KST1 sets (AID 438;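 active means inhibition above 20% together with a positive visual image hit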;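 further: compound added about 3h40 before a 20 min TNFalpha stimulation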;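 on inhibition: signal is the nuclear over cytoplasmic p65 intensity ratio per well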); settings: HUVEC TNFa-induced p65 nuclear translocation; cell count: measured here: nuclei count (cytotoxicity indicator), at 2.08 µM; inhibition: at 2 µM, stronger effect = higher value, 0% TNFa-plus-vehicle, 100% no-TNFa wells
[2] = reduction of polyQ htt aggregates in cells – imaging, exon1htt(103Q)mCFP cells, high-content imaging, primary screen (AID 483;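 active means visual image review flags a hit and inhibition of aggregation exceeds 20%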;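 further: compound exposure lasted 3 days before fixation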;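 on nuclei count: percent of the per-plate median nuclei count of sample wells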); settings: exon1htt(103Q)mCFP cell line, aggregate imaging, at 2 µM; inhibition of aggregation: stronger effect = higher value; nuclei count: measured here: cell count, toxicity
[3] = endothelial E-selectin expression blockers – imaging, HUVEC, immunofluorescence, MLSMR starter and 10KST1 sets, primary screen (AID 487;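 active means visually confirmed hit in the image check and inhibition above 20%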;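 on inhibition: signal is fraction of cell area covered by stained E-selectin grains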;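 on nuclei count: 100% = median nuclei count of all wells on the same plate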); settings: HUVEC TNFalpha-induced E-selectin immunofluorescence imaging, at 2 µM; inhibition: stronger effect = higher value; nuclei count: measured here: cell number, toxicity
[4] = target: Voltage-gated potassium channel subunit beta-2 (Rattus norvegicus) (UniProt P62483); assay: inhibitors of rat Kvbeta2 reductase activity – biochemical, NADPH fluorescence, primary screen (AID 622;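 active means fluorescence slope higher than the sample average by over 3 SD, cut at about -0.22 in these data, passing the limit was not always enough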;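 further: slope of raw intensity against log time taken from 70 to 1610 s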); settings: recombinant KvBeta, 4-cyanobenzaldehyde reduction, at 10 µM, stronger effect = higher value
Voltage-gated potassium channel subunit beta-2 (Rattus norvegicus), sequence (P62483 whole entry, looked up): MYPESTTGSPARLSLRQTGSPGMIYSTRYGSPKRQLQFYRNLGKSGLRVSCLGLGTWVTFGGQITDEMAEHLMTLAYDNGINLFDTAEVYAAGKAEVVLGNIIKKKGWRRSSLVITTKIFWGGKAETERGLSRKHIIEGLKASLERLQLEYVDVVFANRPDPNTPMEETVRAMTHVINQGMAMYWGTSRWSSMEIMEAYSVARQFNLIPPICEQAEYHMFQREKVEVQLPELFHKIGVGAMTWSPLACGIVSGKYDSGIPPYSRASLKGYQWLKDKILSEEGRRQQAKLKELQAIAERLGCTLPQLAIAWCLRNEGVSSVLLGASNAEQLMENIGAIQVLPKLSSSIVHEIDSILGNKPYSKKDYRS

[5] = target: Voltage-gated potassium channel subunit beta-2 (Rattus norvegicus) (UniProt P62483); assay: enhancers of rat Kvbeta2 NADPH turnover – biochemical, NADPH fluorescence, primary screen (AID 623;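 active means NADPH fluorescence slope more negative than the mean of all samples by about 3 SD, 99.7% confidence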;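 further: fluorescence intensity change per second fitted from 20 to 320 s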); settings: Recombinant KvBeta, NADPH fluorescence decrease slope, 10 min; at 10 µM; stronger effect = lower value
[6] = target: Alpha-2C adrenergic receptor (Homo sapiens) (UniProt P18825); assay: compounds altering alpha2C-coupled GIRK flux – cell-based, HEK293 alpha2C/GIRK1/2, thallium flux, primary screen (AID 624); settings: thallium flux BTC fluorescence, at 10 µM, actives lie on both sides;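 further: slope of fluorescence ratio to pre-addition baseline per second over 15 to 24 s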
Alpha-2C adrenergic receptor (Homo sapiens), sequence (P18825 whole entry, looked up): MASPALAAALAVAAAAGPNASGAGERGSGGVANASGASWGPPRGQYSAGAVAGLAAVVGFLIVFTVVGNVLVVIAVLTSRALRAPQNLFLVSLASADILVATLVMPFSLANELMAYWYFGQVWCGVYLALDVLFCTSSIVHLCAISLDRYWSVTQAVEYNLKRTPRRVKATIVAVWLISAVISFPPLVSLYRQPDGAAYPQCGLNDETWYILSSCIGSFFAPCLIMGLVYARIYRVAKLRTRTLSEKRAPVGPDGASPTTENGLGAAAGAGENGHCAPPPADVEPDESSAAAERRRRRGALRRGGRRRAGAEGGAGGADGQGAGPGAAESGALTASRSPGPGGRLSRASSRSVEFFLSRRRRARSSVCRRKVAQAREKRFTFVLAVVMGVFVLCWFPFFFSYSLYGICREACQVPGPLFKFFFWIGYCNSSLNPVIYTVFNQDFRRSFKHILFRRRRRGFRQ

[7] = blockers of RIG-like receptor reporter activation – cell-based, Sendai virus stimulus, luciferase, 10K MLSCN set, TLR/RLR signaling modifier project, primary screen (AID 602276;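 active means inhibition at or above 50% at 10 µM; inactive means inhibition below 50%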;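 further: firefly luciferase from ISG56 promoter only with Renilla not read in this screen; 0% = Sendai virus plus DMSO and 100% = medium plus DMSO without virus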); settings: HEK293 RL24 IRF3 luciferase reporter, at 10 µM, stronger effect = higher value
[8] = TLR3 IRF3 reporter activation blockers – cell-based, poly I:C stimulus, luciferase, 10K MLSCN set, primary screen (AID 602277;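 active means inhibition of the reporter signal at or above 50%; inactive means inhibition below 50%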); settings: HEK293-TLR3 RL24 IRF3 luciferase reporter, at 10 µM, stronger effect = higher value

SMILES	cell count [1]	inhibition [1]	inhibition of aggregation [2]	nuclei count [2] [%]	inhibition [3]	nuclei count [3] [%]	fluorescence slope [4]	NADPH fluorescence slope [5]	slope [6]	inhibition [7]	inhibition [8]
COc1ccc(OC)c(S(=O)(=O)Nc2ccccc2SC)c1	623	-5% (inactive)	20% (inactive)	96.7	20.9% (inactive)	85.2	-0.486 (inactive)	-3.4e-05 (inactive)	0.00443 (inactive)	21% (inactive)	24% (inactive)
O=C(Nn1c(C2CC2)nc2ccccc2c1=O)c1ccco1	579	-12.1% (inactive)	9.9% (inactive)	95.2	-38.3% (inactive)	116	-0.48 (inactive)	6.6e-05 (inactive)	0.00689 (inactive)	9.09% (inactive)	23.5% (inactive)
CCOC(=O)c1[nH]nc(N)c1NC(=O)c1ccc(Cl)cc1Cl	554	-4.9% (inactive)	3.8% (inactive)	99.2	-238% (inactive)	134	-0.456 (inactive)	8.2e-05 (inactive)	0.00589 (inactive)	-16.4% (inactive)	-22.5% (inactive)
O=C(CCCNS(=O)(=O)c1ccccc1)NCc1ccco1	242	-6.9% (inactive)	22.9% (inactive)	80.7	27.9% (inactive)	80.8	-0.425 (inactive)	-1.4e-05 (inactive)	0.00453 (inactive)	12.9% (inactive)	10.4% (inactive)
c1ccc(CCn2nnnc2C(c2cccs2)N2CCOCC2)cc1 (centres undefined)	675	-8.6% (inactive)	-16% (inactive)	124	-74.9% (inactive)	106	-0.488 (inactive)	-0.000173 (inactive)	0.00462 (inactive)	4.38% (inactive)	17.4% (inactive)
O=C(CSc1nnnn1-c1ccc(Cl)cc1)NC(=O)Nc1ccc2c(c1)OCCO2	336	5.6% (inactive)	19.6% (inactive)	84.7	-86.5% (inactive)	120	-0.429 (inactive)	-3.6e-05 (inactive)	0.00808 (inactive)	-24.8% (inactive)	-57% (inactive)
CCc1nnc(NC(=O)c2ccc(S(=O)(=O)N(CC(C)C)CC(C)C)cc2)o1	415	-1.4% (inactive)	2.2% (inactive)	94.8	12.8% (inactive)	81.5	-0.507 (inactive)	-1.1e-05 (inactive)	0.00793 (inactive)	8.12% (inactive)	15.2% (inactive)
COc1ccc(C(=O)N(CCCO)Cc2cc3c(C)ccc(C)c3[nH]c2=O)cc1OC	647	-3% (inactive)	12.4% (inactive)	91.4	19.2% (inactive)	86.7	-0.389 (inactive)	-0.00013 (inactive)	0.00636 (inactive)	8.26% (inactive)	19% (inactive)
COC(=O)CCn1nnc(-c2cccs2)n1	547	-6.8% (inactive)	7.6% (inactive)	110	-34.8% (inactive)	96	-0.598 (inactive)	-5.1e-05 (inactive)	0.00439 (inactive)	-2.1% (inactive)	-22% (inactive)
Cc1nnc(N2C(=O)c3oc4ccccc4c(=O)c3C2c2ccco2)s1 (centres undefined)	804	-5.5% (inactive)	8.3% (inactive)	98.1	-28.9% (inactive)	124	-0.579 (inactive)	-2.5e-05 (inactive)	0.00589 (inactive)	12.3% (inactive)	13.8% (inactive)
COc1ccc(-n2c(=O)c3c4c(sc3n3c(C)nnc23)CCCC4)cc1	415	3.3% (inactive)	4.3% (inactive)	100	-7.4% (inactive)	116	-0.35 (inactive)	-2.4e-05 (inactive)	0.00664 (inactive)	4.81% (inactive)	19.4% (inactive)
O=C1c2ccccc2C(=O)N1CNc1ccccc1	425	-2.7% (inactive)	-3.7% (inactive)	112	-144% (inactive)	118	-0.603 (inactive)	-1.7e-05 (inactive)	0.00312 (inactive)	7.68% (inactive)	-8.22% (inactive)
Cc1cc(Br)ccc1NC(=O)CNC(=O)CSc1n[nH]c(N)n1	390	-12.1% (inactive)	-13.4% (inactive)	74.3	-25.1% (inactive)	115	-0.58 (inactive)	-3.3e-05 (inactive)	0.00679 (inactive)	13.4% (inactive)	37.1% (inactive)
CCOC(=O)C(C)Sc1nnc(Cc2cc(=O)[nH]c(=O)[nH]2)n1-c1ccc(Cl)cc1 (centres undefined)	817	-6.8% (inactive)	4.6% (inactive)	107	-37.1% (inactive)	99.1	-0.615 (inactive)	5.1e-06 (inactive)	0.00534 (inactive)	15.5% (inactive)	12% (inactive)

— PubChem BioAssay
